Most compounds without a hit are left out; they make up all but 3.6% or so of the library.
Anthrax LF inh2 = anthrax lethal factor protease inhibition. multiplex microsphere protease cleavage assay, LF. inhibition, % at 10 µM. hit rate 0.12% among 360,000; note: plate controls were buffer without enzyme for full effect and enzyme alone for no effect
3CLpro inhibitor = SARS-CoV 3CLpro protease inhibition. P0C6X7. recombinant SARS-CoV 3CLpro, quenched FRET peptide cleavage. inhibition, % at 6 µM. hit rate 0.14% among 290,000; in the data active = inhibition above about 12%
BoNT F protease = blocks Botulinum neurotoxin F light chain protease. Multiplex microsphere protease cleavage assay, flow cytometry. inhibition, % at 10 µM. hit rate 0.22% among 360,000; in the data active = inhibition above about 35%, passing the limit was not always enough; inconclusive = no clear call, values can overlap the other calls; note: plate controls were buffer without enzyme for full effect and enzyme alone for no effect
BJeLR viability = BJeLR cell viability loss; AID 1554; inhibition, % (test concentration not listed); hit rate 0.17% among 300,000; BJeLR (HRASV12) viability, CellTiter-Glo ATP luminescence, 48 h; in the data active = inhibition above about 50%; inconclusive = no clear call, values can overlap the other calls
BoNT A protease = blocks Botulinum neurotoxin A light chain protease | hit rate 0.17% among 360,000 | multiplex microsphere protease substrate cleavage, flow cytometry | inhibition, % at 10 µM; note: plate controls were buffer without enzyme for full effect and enzyme alone for no effect
Bead autofluor = counter-screen for toxin protease inhibitors: compound fluorescence. compound autofluorescence counterscreen, microsphere flow cytometry; stronger effect = higher value. fluorescence intensity (no concentration beside the values). hit rate 3.1% among 360,000. AID 624483; in the data active = fluorescence intensity above about 16000; inconclusive = no clear call, values can overlap the other calls
* hit, by the source's call; ? = inconclusive; / = no result shown. Cut-off read from the data, not from the text of the source, unless noted: active = inhibition above about 30%; inconclusive = no clear call, values can overlap the other calls; inactive = below that.

SMILES | Anthrax LF inh2 | 3CLpro inhibitor | BoNT F protease | BJeLR viability | BoNT A protease | Bead autofluor
COc1ccc(N2CCN(S(=O)(=O)c3cn(C)cn3)CC2)cc1 | -1.5 | -2.3 | 2.0 | -5.4 | 0.1 | 5644
CCc1nc2ccc(C(=O)NCc3ccccc3OC)cn2c1N(CC)Cc1cccc(Br)c1 | -3.9 | / | -4.8 | / | -0.3 | 4186
C=CCNC(=O)c1ccc(N(Cc2ccc(Cl)cc2)S(C)(=O)=O)cc1 | 9.7 | -2.1 | 38.7* | -5.1 | 1.1 | 3005
Cc1cccc(Nc2nc(-c3c(C)nc4ccccn34)cs2)c1 | -1.6 | 4.7 | -8.0 | 14.9 | -0.4 | 10666
CCOC(=O)c1c(S(=O)(=O)N2CCN(c3ccc(F)cc3)CC2)c(C)n(C)c1C | -1.3 | -4.0 | -5.3 | 0.1 | -1.4 | 6068
CCOC(=O)CC(NC(=O)c1ccco1)c1ccc(C)cc1 (stereo unspecified) | 0.0 | -3.7 | -5.0 | 0.7 | -0.3 | 4035
Cn1c(SCc2nc3ccccc3[nH]2)nnc1-c1cccnc1 | 2.7 | -2.4 | -2.1 | 5.9 | ? | 20145*
COc1cc2c(cc1NC(=O)C(C)N1CCN(S(=O)(=O)c3ccc(C)c(C)c3)CC1)oc1ccccc12 (stereo unspecified) | 0.0 | 4.3 | -1.9 | -4.9 | 0.6 | 16646*
CCCOc1ccc(N2C(=O)CC(N(Cc3ccco3)C(=O)CC)C2=O)cc1 (stereo unspecified) | 7.6 | 4.3 | 22.8 | 2.4 | 4.2 | 4054
CCOC(=O)C1=C(C)Nc2sc(C(=O)c3ccc(OC)cc3)c(N)c2C1c1ccc(C(=O)OC)cc1 (stereo unspecified) | 21.4 | 2.9 | 11.6 | 3.2 | 29.8* | 9298
N=c1c(C(=O)NCc2ccc3c(c2)OCO3)cc2c(=O)n3ccccc3nc2n1Cc1cccnc1 | 3.0 | -7.2 | -3.1 | -1.0 | -0.8 | 24844*
COc1ccc(NC(=O)C23CCC(C)(C(=O)O2)C3(C)C)cc1 (stereo unspecified) | -12.5 | -3.3 | -6.6 | 8.2 | -1.3 | 6104
CCCCC(=O)N1CCCC(C(=O)OCC)C1 (stereo unspecified) | -0.6 | -2.1 | -0.2 | -4.0 | -0.6 | 22655*
COc1ccc(C(=O)Nc2n[nH]c(-c3ccncc3)n2)cc1 | -3.6 | 0.5 | -4.5 | -0.8 | -5.5 | 18001*
O=c1[nH]c(CSc2nnc(-c3ccncc3)n2Cc2ccco2)nc2ccccc12 | -1.1 | 8.6 | -3.6 | 5.5 | ? | 22482*
N/C(=N\OC(=O)C12CC3CC(CC(C3)C1)C2)c1ccccc1 | -10.4 | -2.2 | 4.6 | -12.1 | 5.0 | 17662*
COc1ccc(C(=O)Nn2cnnc2)cc1OC | 1.6 | -4.9 | -3.7 | 0.0 | 0.6 | 4395
Cc1nnc(SCC(=O)NC23CC4CC(CC(C4)C2)C3)n(N)c1=O | 2.3 | -2.3 | -2.3 | -10.3 | 0.3 | 4480
Cc1ccc(NS(=O)(=O)c2cccc(C(=O)O)c2)c(C)c1 | 2.9 | 7.3 | 0.4 | -0.5 | 1.3 | 7495
Fc1ccc(Nc2ccc3ccccc3n2)c(F)c1 | -10.1 | 0.4 | -4.7 | / | -0.6 | 4563
COc1cccc(C(C)NC(=O)C2CCCC2)c1 (stereo unspecified) | 9.9 | 1.1 | -8.5 | 2.8 | 2.5 | 3122
CCN(CC(=O)Nc1ccc2c(c1)OCCO2)CC(=O)Nc1ccc(C)c(S(=O)(=O)N(C)C)c1 | -2.0 | / | -11.6 | / | -1.1 | 3952
CCOC(=O)Cn1c(=O)oc2cc(S(=O)(=O)NCCC(C)C)ccc21 | -1.9 | -0.2 | 7.9 | 9.6 | -1.0 | 4181
O=C(CCC1CC(=O)Nc2ccccc21)NCc1ccccc1 (stereo unspecified) | -3.8 | -2.2 | 2.2 | 1.2 | -0.2 | 11388
COC(=O)C1=C(C)NC(=O)NC1c1ccccc1 (stereo unspecified) | -2.8 | -4.8 | -2.8 | 3.5 | -2.0 | 23564*
SMILES | Anthrax LF inh2 | 3CLpro inhibitor | BoNT F protease | BJeLR viability | BoNT A protease | Bead autofluor
C(=N\Nc1nncc2ccccc12)/c1ccccn1 | -5.0 | -6.8 | -4.7 | 55.6* | -1.4 | 4339
COc1ccc(-c2ccc(CN3C(C(C)C)C(=O)N(Cc4cn(CCC5OCCO5)nn4)CCS3(=O)=O)cc2)cc1 (stereo unspecified) | -0.2 | / | -3.7 | / | -0.2 | 3023
CCCn1c(=O)c(C(=O)Nc2ncccc2C)c(O)c2ccccc21 | -3.5 | 4.2 | 1.2 | 0.0 | 0.5 | 3926
CCC12CSc3nc(Cl)ccc3N1C(=O)C(=O)N2C (stereo unspecified) | ? | -1.6 | 39.8* | -7.8 | 2.5 | 3598
O=C(c1cccc(C(F)(F)F)c1)N1CCCC1 | -2.6 | 1.2 | -4.6 | -1.6 | ? | 16789*
CC1CC(C)CN(C(=O)Cn2c(=O)n(CCCCC(=O)NC3CCCC3)c(=O)c3ccccc32)C1 (stereo unspecified) | 2.5 | 0.4 | 36.9* | 1.7 | 0.1 | 3620
Nc1c(C(=O)c2ccccc2)oc2ccc(Br)cc12 | -4.0 | 3.4 | -2.8 | -0.6 | -0.8 | 20833*
O=C(CC(=O)NC1CCCCC1)N/N=C/c1cccc2ccccc12 | 0.0 | 0.1 | 1.2 | 5.4 | -0.8 | 2611
Cc1ccc(NC(=O)c2sccc2SCc2cccc(C(F)(F)F)c2)cc1 | -4.7 | 8.0 | -12.5 | 1.6 | -6.7 | 22569*
CC(C)C(=O)Nc1ccc2c(c1)nc1n2CCSC1 | -0.8 | -2.4 | 6.6 | 5.9 | 1.0 | 16136*
Cc1nnc(SCCn2c(N3CC(C)CC(C)C3)nc3c2c(=O)[nH]c(=O)n3C)s1 (stereo unspecified) | -0.8 | 1.8 | -5.1 | 8.3 | -2.5 | 23049*
Brc1cc(Br)c2nc(-c3ccc(N4CCOCC4)cc3)ccc2c1 | 23.9 | 0.8 | 9.7 | / | ? | 19443*
CC1C(=NO)C(C)C(c2ccccc2)NC1c1ccccc1 (stereo unspecified) | -1.0 | -3.6 | -2.4 | 17.2 | ? | 22855*
COc1ccc(NC(=O)c2c(OC)cccc2OC)c(OC)c1 | -18.6 | -2.2 | -15.7 | -2.2 | 15.1 | 16438*
CCC(=O)Nc1ccc2c(c1)nc1n2CCSC1 | / | -2.6 | / | 4.0 | / | /
CC(C)(CC(=O)O)CC(=O)Nc1ccc2c(c1)ncn2CCc1ccccc1 | 2.7 | 2.3 | -24.6 | 3.5 | -0.9 | 4167
CCN(C(=O)c1cc2ccccc2oc1=O)c1cccc(C)c1 | -2.2 | -0.9 | -1.7 | 6.2 | -1.4 | 20635*
O=C(Cn1cnc2sc(-c3ccccc3)cc2c1=O)NCc1ccccc1 | 0.0 | 2.7 | -1.0 | 1.2 | -0.3 | 9905
COc1ccc(OC)c(NC(=O)COC(=O)CCc2nc3ccccc3c(=O)[nH]2)c1 | -7.1 | / | -7.0 | / | -0.8 | 4121
CC(C)CCN1C(=O)CCC1(C)C(=O)NC1CCCCCC1 (stereo unspecified) | 1.2 | 3.9 | -0.9 | -2.1 | 0.0 | 9546
O=C(COc1ccccc1)Nc1cccc(-c2ccc(N3CCOCC3)nn2)c1 | -1.2 | / | 6.3 | -2.7 | -0.1 | 4146
Cc1cccc(C)c1NC(=O)CN1CCN(CC(=O)NCC2(N3CCCCC3)CCCCC2)CC1 | 4.1 | / | -1.7 | / | 0.8 | 4410
CS(=O)(=O)N(Cc1ccco1)Cc1ccccc1Cl | 0.9 | 1.8 | -0.8 | 0.4 | ? | 20334*
O=C(c1cccc(C(F)(F)F)c1)N1CCCCCC1 | -0.4 | 0.5 | -15.9 | 5.2 | -0.2 | 11586
CC1(C(=O)NC2CCCC2)CCC(=O)N1Cc1ccc2c(c1)OCO2 (stereo unspecified) | -3.0 | 0.6 | -6.9 | 12.1 | -4.4 | 25159*

Screens deposited in PubChem by several laboratories.
